PubChem BioAssay
For some of these results: Entries with a potency or affinity are not part of this list. Activity calls are given as the source filed them.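 The calls were made as follows, unless noted: active = membrane potential signal rise above negative control mean plus 3 SD in both duplicates, also active in the earlier TRPC4 screen; inactive = the rest.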

Assays:
[1] = test system: TRPC4 beta (transient receptor potential cation channel C4), mouse; assay: TRPC4 cation channel opening, retest – cell-based, Fluo4 calcium, HEK293 TRPC4beta/mu-opioid, duplicates, 10 µM, confirmation (AID 2426;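 active = fluorescence ratio normalized to control raised more than 50% in primary screen plus both repeat runs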); conditions: Fluo4 calcium fluorescence, at 10 µM; active compounds read high
[2] = test system: transient receptor potential cation channel C4 beta (TRPC4), mouse; assay: TRPC4 cation channel opening, second retest – cell-based, second round, Fluo4, HEK293 TRPC4beta/mu-opioid, 1 µM, confirmation (AID 2461;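 active = primary screen active and over 50% activation in each of two duplicate runs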); conditions: Fluo4 calcium fluorescence, at 1 µM; active compounds read high
[3] = test system: TRPC4 (transient receptor potential cation channel C4 beta), mouse; assay: potentiation of DAMGO EC20 TRPC4 response – cell-based, second round, Fluo-4, HEK293 TRPC4beta/mu-opioid, 1 µM, confirmation (AID 2554;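 active = primary screen hit whose fluorescence ratio, in both repeats, exceeds the weak agonist control mean by 3 SD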); conditions: DAMGO EC20, Fluo-4 calcium flux, at 1 µM; active compounds read high
[4] = test system: TRPC4 beta (transient receptor potential cation channel C4), mouse; assay: potentiation of DAMGO EC20 TRPC4 response – cell-based, Fluo-4, HEK293 TRPC4beta/mu-opioid, confirmation (AID 2555;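 active = primary screen hit whose calcium fluorescence ratio, in both repeats, exceeds the weak agonist control mean by 3 SD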); conditions: DAMGO EC20, Fluo-4 calcium flux, at 10 µM; active compounds read high
[5] = molecular target: Short transient receptor potential channel 4 (Mus musculus) (UniProt Q9QUQ5); assay: blockers of DAMGO-evoked TRPC4 calcium flux – cell-based, Fluo4, HEK293 TRPC4beta/mu-opioid, confirmation (AID 2636;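 active = calcium signal cut by more than 3 SD below the full-agonist control yet still positive, in both repeats and the earlier primary screen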); conditions: at 10 µM; active compounds read high
Chain of Short transient receptor potential channel 4 (Mus musculus) (Q9QUQ5 whole entry, looked up): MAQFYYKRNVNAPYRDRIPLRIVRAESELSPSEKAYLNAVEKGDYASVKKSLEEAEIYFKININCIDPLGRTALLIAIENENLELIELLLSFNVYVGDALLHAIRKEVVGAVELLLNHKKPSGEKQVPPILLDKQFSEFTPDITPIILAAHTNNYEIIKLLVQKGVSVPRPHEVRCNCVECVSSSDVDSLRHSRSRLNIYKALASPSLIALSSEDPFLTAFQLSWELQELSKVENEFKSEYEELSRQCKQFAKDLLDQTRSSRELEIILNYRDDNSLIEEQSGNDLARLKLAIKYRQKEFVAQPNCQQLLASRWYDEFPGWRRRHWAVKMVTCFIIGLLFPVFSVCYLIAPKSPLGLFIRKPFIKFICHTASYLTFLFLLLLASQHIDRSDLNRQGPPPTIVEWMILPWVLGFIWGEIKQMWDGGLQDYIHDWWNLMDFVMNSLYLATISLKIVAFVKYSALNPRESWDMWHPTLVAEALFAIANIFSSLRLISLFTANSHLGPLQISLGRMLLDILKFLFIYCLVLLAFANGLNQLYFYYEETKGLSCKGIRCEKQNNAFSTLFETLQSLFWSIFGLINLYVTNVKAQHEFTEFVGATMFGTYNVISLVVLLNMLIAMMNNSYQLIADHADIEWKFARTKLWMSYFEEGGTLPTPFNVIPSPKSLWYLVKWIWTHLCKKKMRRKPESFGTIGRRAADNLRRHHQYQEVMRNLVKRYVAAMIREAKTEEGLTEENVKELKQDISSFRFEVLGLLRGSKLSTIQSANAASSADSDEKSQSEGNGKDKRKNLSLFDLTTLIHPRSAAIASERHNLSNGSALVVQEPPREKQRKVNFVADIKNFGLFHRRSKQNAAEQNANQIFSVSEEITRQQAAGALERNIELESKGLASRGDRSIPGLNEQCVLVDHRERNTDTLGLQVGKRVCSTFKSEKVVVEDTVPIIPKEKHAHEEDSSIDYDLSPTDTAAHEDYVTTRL

[6] = molecular target: Short transient receptor potential channel 4 (Mus musculus) (UniProt Q9QUQ5); assay: blockers of DAMGO-evoked TRPC4 calcium flux – cell-based, second round, Fluo4, HEK293 TRPC4beta/mu-opioid, 1 µM, confirmation (AID 2637;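 active = calcium signal ratio cut to more than 3 SD under the fully stimulated control mean yet still positive, in both repeats and the primary screen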); conditions: at 1 µM; active compounds read high
[7] = molecular target: Short transient receptor potential channel 4 (Mus musculus) (UniProt Q9QUQ5); assay: calcium entry via TRPC4 opening agents – cell-based, HEK293 TRPC4/mu-opioid, Fluo-4 calcium, dose response (AID 434937;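 active = primary screen activator hit with a dose response curve and TRPC4 channel activation at any tested dose; inactive = no activation, no dose response, or not a primary hit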)
[8] = molecular target: Short transient receptor potential channel 4 (Mus musculus) (UniProt Q9QUQ5); assay: potentiation of DAMGO-evoked TRPC4 calcium signal – cell-based, HEK293 TRPC4/mu-opioid, Fluo-4 calcium, EC20 DAMGO, dose response (AID 434941;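 active = earlier screen potentiator hit that boosts the TRPC4 ion channel at some dose, with a dose response; inactive = no potentiation, no dose response, or not a prior hit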;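 also: calcium entry triggered by an EC20 dose of DAMGO at the co-expressed mu-opioid receptor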)
[9] = molecular target: Short transient receptor potential channel 4 (Mus musculus) (UniProt Q9QUQ5); assay: block of DAMGO-driven TRPC4 calcium entry – cell-based, HEK293 TRPC4/mu-opioid, Fluo-4 calcium, dose response (AID 434942;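 active = primary screen inhibitor hit that blocks the TRPC4 channel at some tested dose, yielding a dose curve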)
[10] = molecular target: Short transient receptor potential channel 6 (Mus musculus) (UniProt Q61143); assay: TRPC6 blockade by TRPC4 inhibitor hits – cell-based, HEK293, membrane potential dye, duplicate, selectivity assay for TRPC4 inhibitor project, confirmation (AID 434948;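 active = active in primary screen and both duplicates, each dropping signal beyond three positive-control SD with fluorescence still positive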); conditions: HEK293 TRPC6, membrane potential dye fluorescence, at 10 µM, stimulated with maximal-effect acetylcholine; active compounds read high
Chain of Short transient receptor potential channel 6 (Mus musculus) (Q61143 whole entry, looked up): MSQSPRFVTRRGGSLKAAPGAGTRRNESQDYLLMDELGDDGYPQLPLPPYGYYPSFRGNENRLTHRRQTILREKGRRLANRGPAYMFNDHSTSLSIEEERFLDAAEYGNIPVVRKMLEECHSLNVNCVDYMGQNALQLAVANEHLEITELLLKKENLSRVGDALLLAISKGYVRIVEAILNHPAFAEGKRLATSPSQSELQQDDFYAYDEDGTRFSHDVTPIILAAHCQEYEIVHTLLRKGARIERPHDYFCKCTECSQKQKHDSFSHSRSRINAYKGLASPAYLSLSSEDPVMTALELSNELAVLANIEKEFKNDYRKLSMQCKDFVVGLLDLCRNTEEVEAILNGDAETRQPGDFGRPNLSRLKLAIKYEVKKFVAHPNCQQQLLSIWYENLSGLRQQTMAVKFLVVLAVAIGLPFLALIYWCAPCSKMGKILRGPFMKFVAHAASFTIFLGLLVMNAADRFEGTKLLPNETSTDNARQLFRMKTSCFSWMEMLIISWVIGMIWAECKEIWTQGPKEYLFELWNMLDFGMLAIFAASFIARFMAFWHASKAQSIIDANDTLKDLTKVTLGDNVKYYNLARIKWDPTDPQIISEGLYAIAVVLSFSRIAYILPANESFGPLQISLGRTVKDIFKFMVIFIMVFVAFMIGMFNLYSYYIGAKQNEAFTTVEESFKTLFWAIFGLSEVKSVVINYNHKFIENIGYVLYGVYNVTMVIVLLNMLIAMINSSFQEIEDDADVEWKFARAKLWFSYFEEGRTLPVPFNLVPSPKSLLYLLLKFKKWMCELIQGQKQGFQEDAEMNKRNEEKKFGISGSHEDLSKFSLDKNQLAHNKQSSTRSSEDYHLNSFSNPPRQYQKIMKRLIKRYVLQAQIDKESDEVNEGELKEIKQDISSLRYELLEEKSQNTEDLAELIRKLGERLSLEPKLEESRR

[11] = molecular target: Short transient receptor potential channel 6 (Mus musculus) (UniProt Q61143); assay: TRPC6 opening by TRPC4 activator hits – cell-based, HEK293, membrane potential dye, duplicate, selectivity assay for TRPC4 activator project, confirmation (AID 434950); conditions: HEK293 TRPC6, membrane potential fluorescence, at 10 µM; activation: active compounds read high; outcome: activation
[12] = molecular target: Short transient receptor potential channel 6 (Mus musculus) (UniProt Q61143); assay: positive modulators of mouse TRPC6 channel – HEK293 cells, membrane potential dye, duplicate, selectivity assay for TRPC4 potentiator project, confirmation (AID 434952;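 active = compound raising the membrane signal above positive-control mean plus 3 SD in both repeats, and a primary screen hit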); conditions: HEK293 TRPC6, membrane potential dye fluorescence, at 10 µM, maximal acetylcholine added after compound; active compounds read high
[13] = molecular target: Short transient receptor potential channel 4 (Mus musculus) (UniProt Q9QUQ5); assay: calcium flux activators in TRPC4/5HT1a cells, counter-screen for TRPC4 activator project, cell-based, second counter screen, HEK293 TRPC4/5HT1a, Fluo-4 (AID 434977;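 active = calcium signal rise above buffer-control mean plus 5 SD in both duplicates, and also a hit in the primary screen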;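 as to activation: plate controls were assay buffer for no effect and maximal serotonin response for full effect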); conditions: Fluo-4 calcium flux, at 10 µM; active compounds read high
[14] = serotonin-gated TRPC4 signal block – cell-based, second counter screen, HEK293 TRPC4/5HT1a, Fluo-4, counter-screen for TRPC4 inhibitor project, confirmation (AID 434978;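 active = primary screen active whose calcium signal fell more than 3 SD beyond the full-serotonin control mean in both duplicate plates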;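 as to outcome: serotonin given first at submaximal then at maximal dose after compound preincubation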); conditions: Fluo-4 calcium flux, at 10 µM, serotonin added to trigger calcium flux; active compounds read high
[15] = test system: TRPC4 (mouse), co-expressed with 5HT1a in HEK293; assay: enhancement of serotonin-evoked TRPC4 response – cell-based, second counter screen, HEK293 TRPC4/5HT1a, Fluo-4, counter-screen for TRPC4 potentiator project, confirmation (AID 434979;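 active = signal rise over 3 SD above mean of control wells given weak agonist, in both repeats and first screen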); conditions: Fluo-4 calcium flux, at 10 µM, serotonin added at its EC20 dose; active compounds read high
[16] = nonspecific calcium rise without TRPC4 – cell-based, HEK293 mu-opioid receptor line, counter-screen for TRPC4 activator project, confirmation (AID 449723;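 active = hit in primary screen, with calcium signal over 5 SD above buffer well mean in both duplicates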;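 also: counter screen cells carry the mu-opioid receptor alone and lack TRPC4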); conditions: HEK293 mu-opioid cells, Fluo-4 calcium fluorescence, at 10 µM; active compounds read high
[17] = nonspecific potentiation of DAMGO calcium response – cell-based, HEK293 mu-opioid receptor line, counter-screen for TRPC4 allosteric potentiator project, confirmation (AID 449724;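 active = calcium signal rise more than 3 SD above the low-dose agonist control mean, in both duplicate plates and the primary screen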); conditions: HEK293 mu-opioid receptor cells, Fluo-4 calcium flux, at 10 µM, compound added before EC20 DAMGO stimulus; active compounds read high

CC(C)(C)C(=O)NCCCc1nc2ccccc2n1CCCOc1ccc(Cl)cc1
inactive: outcome [1] | outcome [2] | outcome [3] | outcome [4] | outcome [5] | outcome [6] | outcome [7] | outcome [8] | outcome [9] | outcome [10] | outcome [11] | outcome [12] | outcome [13] | outcome [14] | outcome [15] | outcome [16] | outcome [17]

OCCN(CCO)c1ncnc2c1sc1nc(N3CCOCC3)c3c(c12)CCCC3
inactive: outcome [1] | outcome [2] | outcome [3] | outcome [5] | outcome [6] | outcome [7] | outcome [8] | outcome [9] | outcome [10] | outcome [11] | outcome [12] | outcome [13] | outcome [14] | outcome [16] | outcome [17]
active: potentiation [4] 10% | potentiation [15] 27.8%

N#Cc1ccc(OCC(O)CN2CCN(c3ncc(C(F)(F)F)cc3Cl)CC2)cc1 (stereo not drawn)
active: potentiation [3] 8% | potentiation [15] 12.6%
inactive: outcome [1] | outcome [2] | outcome [4] | outcome [5] | outcome [6] | outcome [7] | outcome [8] | outcome [9] | outcome [10] | outcome [11] | outcome [12] | outcome [13] | outcome [14] | outcome [16] | outcome [17]

O=C(NC1CCCC1)c1cc2ccccc2o1
active: potentiation [4] 14% | potentiation [15] 19.7%
inactive: outcome [1] | outcome [2] | outcome [3] | outcome [5] | outcome [6] | outcome [7] | outcome [8] | outcome [9] | outcome [10] | outcome [11] | outcome [12] | outcome [13] | outcome [14] | outcome [16] | outcome [17]

C/C(=N\NC(=O)COc1ccc(C)cc1C(C)C)c1ccc(-n2ccnc2)cc1
active: potentiation [15] 10.4%
inactive: outcome [1] | outcome [2] | outcome [3] | outcome [4] | outcome [5] | outcome [6] | outcome [7] | outcome [8] | outcome [9] | outcome [10] | outcome [11] | outcome [12] | outcome [13] | outcome [14] | outcome [16] | outcome [17]

O=C(Cc1cn(Cc2cccc(Cl)c2)c2ccccc12)N1CCCC1
active: potentiation [4] 10% | potentiation [15] 29.2%
inactive: outcome [1] | outcome [2] | outcome [3] | outcome [5] | outcome [6] | outcome [7] | outcome [8] | outcome [9] | outcome [10] | outcome [11] | outcome [12] | outcome [13] | outcome [14] | outcome [16] | outcome [17]

CCOC(=O)c1cn(Cc2ccccc2)c(C(=O)OC(C)(C)C)c1O
inactive: outcome [1] | outcome [2] | outcome [3] | outcome [4] | outcome [5] | outcome [6] | outcome [7] | outcome [8] | outcome [9] | outcome [10] | outcome [11] | outcome [12] | outcome [14] | outcome [15] | outcome [17]
active: activation [13] 54.1% | activation [16] 21.1%

COc1ccc(OC)c(Nc2c3c(nc4ccccc24)CCC3)c1
inactive: outcome [1] | outcome [2] | outcome [3] | outcome [4] | outcome [6] | outcome [7] | outcome [8] | outcome [9] | outcome [10] | outcome [11] | outcome [12] | outcome [13] | outcome [15] | outcome [16] | outcome [17]
active: inhibition [5] 67% | inhibition [14] 30.5%

Cc1ccsc1C(=O)OCC(=O)NCCNC(=O)COC(=O)c1sccc1C
inactive: outcome [1] | outcome [2] | outcome [3] | outcome [4] | outcome [5] | outcome [6] | outcome [7] | outcome [8] | outcome [9] | outcome [10] | outcome [11] | outcome [12] | outcome [13] | outcome [14] | outcome [15] | outcome [16] | outcome [17]

COc1cc(CNC2CCCCCCC2)cc(Br)c1OCC#N
inactive: outcome [1] | outcome [2] | outcome [3] | outcome [4] | outcome [5] | outcome [6] | outcome [7] | outcome [8] | outcome [9] | outcome [10] | outcome [11] | outcome [12] | outcome [13] | outcome [14] | outcome [15] | outcome [16] | outcome [17]

CCN(CC)CC(=O)Nc1ccccc1SCC(=O)Nc1ccsc1C(=O)OC
inactive: outcome [1] | outcome [2] | outcome [3] | outcome [4] | outcome [5] | outcome [6] | outcome [7] | outcome [8] | outcome [9] | outcome [10] | outcome [11] | outcome [12] | outcome [13] | outcome [14] | outcome [15] | outcome [16] | outcome [17]

CCOC(=O)C1CCN(c2nc3ccccc3nc2C(C#N)C(=O)OCCOC)CC1 (stereo not drawn)
inactive: outcome [1] | outcome [2] | outcome [3] | outcome [4] | outcome [5] | outcome [6] | outcome [7] | outcome [8] | outcome [9] | outcome [10] | outcome [11] | outcome [12] | outcome [13] | outcome [14] | outcome [15] | outcome [16] | outcome [17]

O=C(COc1ccccc1)NC1CCCCCCC1
active: potentiation [3] 9% | potentiation [4] 33% | potentiation [15] 40.7%
inactive: outcome [1] | outcome [2] | outcome [5] | outcome [6] | outcome [7] | outcome [8] | outcome [9] | outcome [10] | outcome [11] | outcome [12] | outcome [13] | outcome [14] | outcome [16] | outcome [17]

Cc1c(N2C(=O)/C(=C/c3ccccc3)SC2=S)c(=O)n(-c2ccccc2)n1C
inactive: outcome [1] | outcome [2] | outcome [3] | outcome [4] | outcome [5] | outcome [6] | outcome [7] | outcome [8] | outcome [9] | outcome [10] | outcome [11] | outcome [12] | outcome [13] | outcome [14] | outcome [15] | outcome [16] | outcome [17]
